{"source": "the supplement of paper PMC10338343", "note": "± gives the standard deviation."}
{"system": "EfPiwi piRISC loaded with L1MC piRNA (26 nt)", "experiment": "pre-steady-state target cleavage rate (min^-1); auxiliary factor: 500 nM Ephydatia muelleri Gtsf1; guide: L1MC piRNA 5'p-UAACUAAAUACUAUGCAAGCUGUAGG; MIWI and MILI are mouse PIWI proteins and EfPiwi is from a freshwater sponge; tags in brackets are library labels; higher = faster piRNA-guided slicing of the target", "outline": "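Cleave-'n-Seq reactions paired 0.1 nM transcribed, DNA-blocked target RNA library with 1 nM active affinity-purified piRISC holding one synthetic guide, plus or minus 500 nM GTSF1 partner protein, in HEPES–potassium acetate buffer at 33 °C for 0–8 or 0–960 min. After sequencing of uncleaved targets and normalisation to depth and weakly complementary targets, the pre-steady-state cleavage rate was taken from a burst-and-steady-state fit. Three trials were pooled, and k3 was capped at 0.0001 min^-1.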"}
{"sequence": "UCCUGCUACAGCUUGCAUAGUUAUUAGAAA", "pre-steady-state target cleavage rate": "0.00309 ± 0.0025"}
{"sequence": "UCCUGGAUGUCCUUGCAUAGUAUUUAGGUUA", "pre-steady-state target cleavage rate": "0.00393 ± 0.0033"}
{"sequence": "UCCUGGAUGUCGAACCAGAGUAUUUAGUUA", "pre-steady-state target cleavage rate": "< 0.0001"}
{"sequence": "UCCUGGAACAGGUUGCAUAGUUUUUAGUUA", "pre-steady-state target cleavage rate": "0.00366 ± 0.0018"}
{"sequence": "UCCUGGAUGUCGACGCAUAGUAUUUAGUUA", "pre-steady-state target cleavage rate": "0.00545 ± 0.0032"}
{"sequence": "UCCUGGAUGUCGAACGUAAGGAUUUAGUUA", "pre-steady-state target cleavage rate": "< 0.0001"}
{"sequence": "UCCUGGAUGAGCUUGCAUACUAUUUAGAAA", "pre-steady-state target cleavage rate": "0.00478 ± 0.0029"}
{"sequence": "UCCUGGAUGUCGUUGGUUAGUAUUUAGUUA", "pre-steady-state target cleavage rate": "< 0.0001"}
{"sequence": "UCCUGGAUGUCGAACGAUACGUAUUUAGUUA", "pre-steady-state target cleavage rate": "< 0.0001"}
{"sequence": "UCCUGCUACACGUUGCAUAGUAUUUAGUAA", "pre-steady-state target cleavage rate": "0.00458 ± 0.0025"}
{"sequence": "UCCUGCUACAGCUUGCAUAGUAAUUUCAAA", "pre-steady-state target cleavage rate": "0.00378 ± 0.0027"}
{"sequence": "UCCUGCUACAGCUUGCGUAGUAUUUAGUUA", "pre-steady-state target cleavage rate": "0.0375 ± 0.011"}
{"sequence": "UCCUGGAACAGCUUCCAUAGUAUUUAGAUA", "pre-steady-state target cleavage rate": "0.00228 ± 0.0017"}
{"sequence": "UCCUGCUUCAGCUUGCAUUGUAUUUAGUUA", "pre-steady-state target cleavage rate": "0.0233 ± 0.0065"}
{"sequence": "UCCUGGUACAGUUUGCAUAGUAUUUAGUUA", "pre-steady-state target cleavage rate": "0.00421 ± 0.0025"}
{"sequence": "UCCUGGAUGUCGAACGAUAGUCAUUUAGUUA", "pre-steady-state target cleavage rate": "< 0.0001"}
{"sequence": "UCCUGGUACAGCUUGCAUAGUAUUUUGUAA", "pre-steady-state target cleavage rate": "0.00379 ± 0.0027"}
{"sequence": "UCCUGGAUGUCGAACCAUAGAUAUUAGUUA", "pre-steady-state target cleavage rate": "< 0.0001"}
{"sequence": "UCCUGCUACAGCUUGCAUAGUAUUAUGUAA", "pre-steady-state target cleavage rate": "0.00194 ± 0.0019"}
{"sequence": "UCCUCCUACAGCUGCAUAGUAUUUAGUUA", "pre-steady-state target cleavage rate": "0.0884 ± 0.026"}
{"sequence": "UCCUGCUACAGCUUGCAUAGUAAUUUAGUUA", "pre-steady-state target cleavage rate": "0.00515 ± 0.0024"}
{"sequence": "UCCUGCUAGUGCUUGCAUAGUAUUUAGAAA", "pre-steady-state target cleavage rate": "0.00258 ± 0.0014"}
{"sequence": "UCCUGGAUCAGACUUGCAUAGUAUUUAGUUA", "pre-steady-state target cleavage rate": "0.0293 ± 0.009"}
{"sequence": "UCCUGGAUGAGCUUGCGAUAGUAUUUAGUUA", "pre-steady-state target cleavage rate": "0.00307 ± 0.0022"}
{"sequence": "UCCUGGUACAGCUUGCAUAGUAUUAAGUUA", "pre-steady-state target cleavage rate": "0.00521 ± 0.0021"}
{"sequence": "UCCUCCUACAGCUUGAAUAGUAUUUAGUUA", "pre-steady-state target cleavage rate": "0.0651 ± 0.017"}
{"sequence": "UCCUGGAACAGCUUGCAUAGUAUUAAGAUA", "pre-steady-state target cleavage rate": "0.00257 ± 0.0022"}
{"sequence": "UCCUGGAUGUCGAACCAUACUAAUUAGUUA", "pre-steady-state target cleavage rate": "< 0.0001"}
{"sequence": "UCCUGCUACACGUUGCAUAGUAUUUAGUUA", "pre-steady-state target cleavage rate": "0.0175 ± 0.0063"}
{"sequence": "UCCUGCUACAGCUUGCAUAGUAUGUAGUUA", "pre-steady-state target cleavage rate": "0.00311 ± 0.0014"}
{"sequence": "UCCUGGAUGUCGAACGUAUCUAUUUAUGUUA", "pre-steady-state target cleavage rate": "< 0.0001"}
{"sequence": "UCCUGGAUGUCGAACGUAUGUAUUUUGUUA", "pre-steady-state target cleavage rate": "< 0.0001"}
{"sequence": "UCCUGCUACAGCUUGCAUAGUAUUUAGGUUA", "pre-steady-state target cleavage rate": "0.00526 ± 0.0014"}
{"sequence": "UCCUGGUAUAGCUUGCAUAGUAUUUAGUUA", "pre-steady-state target cleavage rate": "0.0287 ± 0.0075"}
{"sequence": "UCCUGGAUGUGCUUUCAUAGUAUUUAGUUA", "pre-steady-state target cleavage rate": "0.0041 ± 0.0024"}
{"sequence": "UCCUCCUACAGCAUGCUUAGUAUUUAGUUA", "pre-steady-state target cleavage rate": "0.0116 ± 0.0032"}
{"sequence": "UCCUCCUACAGCUUGCAUAGUAUUUAGAUA", "pre-steady-state target cleavage rate": "0.00505 ± 0.0025"}
{"sequence": "UCCUGGAUCUGCUUGCAUAGUAUAUAGUUA", "pre-steady-state target cleavage rate": "0.0643 ± 0.018"}
{"sequence": "UCCUGCUACAGCUUGCAUAGUAUAAUGUAA", "pre-steady-state target cleavage rate": "0.00248 ± 0.002"}
{"sequence": "UCCUGGUACAGCUUGCAUAGUAAAUAGUUA", "pre-steady-state target cleavage rate": "0.00642 ± 0.0025"}
